± gives the standard deviation.
System: RAW-Dual (murine macrophage reporter line)
Experiment: NF-kB reporter (SEAP) activity fold change vs agonist alone; higher = enhanced NF-kB activity
Conditions: modulator concentration 10 µM; agonist: LPS 0.1 ug/mL
Method in brief: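 Compound reached 10 μM final in each well by pin transfer, onto RAW-Dual murine macrophage reporter cells seeded at 50 000 per well in 384-well plates. After 1 hour at 37 °C, the cells were stimulated overnight with a PRR agonist. SEAP in the supernatant was read with QUANTI-Blue at 620 nm absorbance for NF-κB, and Lucia luciferase was read with QUANTI-Luc luminescence for IRF. Each signal was turned into fold change against the mean agonist-only control on the same plate, and two replicate plates were averaged with propagated errors.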

SMILES	NF-kB reporter
Nc1ncnc2c1ncn2C1OC(COP(=O)(O)O)C(O)C1O (stereo not given)	1.3 ± 0.089
CC1=C(C(=O)OCC(F)(F)C(F)(F)F)C(c2ccccc2)NC(=O)N1 (stereo not given)	0.975 ± 0.077
O=C(Cn1cc(S(=O)(=O)c2ccc(F)cc2)c2ccccc21)N1CCCCCC1	0.902 ± 0.073
Cc1ccc(Nc2cc(N3CCCCC3)c(N)c3c2C(=O)c2ccccc2C3=O)cc1	1.09 ± 0.067
COc1cccc(-c2cc(C(=O)N3CCC(Oc4cc(C)n(C)c(=O)c4)CC3)n(C)n2)c1	0.994 ± 0.1
O=C(COc1cccc2ccccc12)NCc1ccncc1	1.1 ± 0.06
N#Cc1nc(-c2ccc(COc3ccc(Cl)cc3)o2)oc1N1CCCCC1	1.29 ± 0.14
Brc1ccc(CN2C3=NCCCN3c3ccccc32)cc1.Cl	0.826 ± 0.054
CN1CCN(CCC=C2c3ccccc3Sc3ccc(S(=O)(=O)N(C)C)cc32)CC1	1.04 ± 0.12
NC[C@@H]1O[C@H](O[C@@H]2[C@@H](CO)OC(O[C@@H]3[C@@H](O)[C@H](N)C[C@H](N)[C@H]3O[C@H]3O[C@H](CN)[C@@H](O)[C@H](O)[C@H]3N)[C@@H]2O)[C@H](N)[C@@H](O)[C@@H]1O.O=S(=O)(O)O (stereo not given in full)	1.01 ± 0.091
COc1cc2nc(N3CCN(C(=O)C4COc5ccccc5O4)CC3)nc(N)c2cc1OC (stereo not given) [Prestw-858]	0.961 ± 0.071
Cc1ncn(CC(=O)N2CC(Oc3cccc(C(F)(F)F)n3)C2)c(=O)c1C	1.09 ± 0.086
COc1ccccc1C1C(C(C)=O)=C(O)C(=O)N1CCN(C)C (stereo not given)	1.07 ± 0.072
O=C(Nc1ccc(Cl)cc1)C(Sc1ccccc1)c1ccccc1 (stereo not given)	1.02 ± 0.1
CC=CCn1c(=O)c2c(nc3n2CC(C(C)(C)C)=NN3)n(C)c1=O	1.09 ± 0.1
CC(C)(C)c1cc(NCc2ccccn2)n2ncc(-c3ccc(Cl)cc3)c2n1	0.477 ± 0.032
CCC(=O)CC(O)(c1ccccc1)C(F)(F)F (stereo not given)	0.955 ± 0.19
CCC1(CC)Cc2ccccc2C(CC(=O)N2CCOCC2)=N1.O=S(=O)(O)O	1.13 ± 0.072
NC(=O)c1cccnc1	0.878 ± 0.33
Cc1cc(=O)[nH]c(-n2nc(C)c(CCC(=O)N3CCN(C)CC3)c2C)n1	1.13 ± 0.089

SMILES	NF-kB reporter
COc1cc2nccc(Oc3ccc(NC(=O)Nc4cc(C)on4)c(Cl)c3)c2cc1OC	0.66 ± 0.062
Cc1cnc(C(=O)O)c[n+]1[O-]	0.988 ± 0.074
CCN(CC)CCCC(C)Nc1c2ccc(Cl)cc2nc2ccc(OC)cc12 (stereo not given) [Prestw-318]	0.167 ± 0.04
O=C(CCCn1nc(-c2ccc(F)cc2)ccc1=O)Nc1cc(Cl)ccc1Cl	1.06 ± 0.091
CC(C)Sc1ccc(CC(=O)N2C3C=CCC2CC3)cc1 (stereo not given)	1.03 ± 0.082
COc1cc(O)c2c(=O)cc(-c3ccc(O)cc3)oc2c1	1.04 ± 0.076
COCCN1C(=O)CN(C2CCN(Cc3cc(OC)cc(OC)c3)CC2)C1=O	1.14 ± 0.11
CC1c2cccc(O)c2C(=O)C2=C(O)C3(O)C(=O)C(C(N)=O)=C(O)C(N(C)C)C3C(O)C21.Cl (stereo not given)	1.15 ± 0.058
CCOc1ccc(-c2ccc(=O)n(CCNS(=O)(=O)CCc3ccccc3)n2)cc1	1.22 ± 0.13
Cc1cc(CCNC(=O)c2cc3ccccc3s2)nn1C	1.07 ± 0.082
O=C(NCCN1CCOCC1)c1ccc(Cl)cc1	1.13 ± 0.3
COc1cc2nc(N(C)CCCNC(=O)C3CCCO3)nc(N)c2cc1OC.Cl (stereo not given)	0.838 ± 0.14
CCCCCCOc1ccc(N2C(=O)CC(N3CCN(Cc4ccc5c(c4)OCO5)CC3)C2=O)cc1 (stereo not given)	1.07 ± 0.075
COC(=O)C1=CN(CC2CCCO2)C=C(C(=O)OC)C1c1cccc(F)c1 (stereo not given)	0.907 ± 0.084
COc1ccc(C2(C#N)CCC(C(=O)O)CC2)cc1OC1CCCC1 (stereo not given)	1.16 ± 0.085
COc1ccc(N2CC(C(=O)NCc3ccccc3C(F)(F)F)CC2=O)cc1 (stereo not given)	1.07 ± 0.085
COc1cccc2c1C(=O)c1c(O)c3c(c(O)c1C2=O)C[C@@](O)(C(=O)CO)C[C@@H]3O[C@H]1C[C@H](N)[C@H](O)[C@H](C)O1.Cl	0.0784 ± 0.0047
O=c1cc(-c2ccccc2)oc2cc(O)c(O)c(O)c12	1.09 ± 0.075
O=C1C(O)=C(c2ccc([N+](=O)[O-])cc2)C(=O)c2ccccc21	1.02 ± 0.1
CCCCOc1ccc(CC(=O)NO)cc1	1.56 ± 0.37

Same assay, conditions: modulator concentration 10 µM; agonist: MPLA […]

SMILES	NF-kB reporter
Nc1ncnc2c1ncn2C1OC(COP(=O)(O)O)C(O)C1O (stereo not given)	1.55 ± 0.11
CC1=C(C(=O)OCC(F)(F)C(F)(F)F)C(c2ccccc2)NC(=O)N1 (stereo not given)	0.863 ± 0.053
O=C(Cn1cc(S(=O)(=O)c2ccc(F)cc2)c2ccccc21)N1CCCCCC1	1.02 ± 0.055
Cc1ccc(Nc2cc(N3CCCCC3)c(N)c3c2C(=O)c2ccccc2C3=O)cc1	0.964 ± 0.12
COc1cccc(-c2cc(C(=O)N3CCC(Oc4cc(C)n(C)c(=O)c4)CC3)n(C)n2)c1	0.983 ± 0.06
O=C(COc1cccc2ccccc12)NCc1ccncc1	1.02 ± 0.12
N#Cc1nc(-c2ccc(COc3ccc(Cl)cc3)o2)oc1N1CCCCC1	1.13 ± 0.075
Brc1ccc(CN2C3=NCCCN3c3ccccc32)cc1.Cl	1.34 ± 0.092
CN1CCN(CCC=C2c3ccccc3Sc3ccc(S(=O)(=O)N(C)C)cc32)CC1	1.01 ± 0.051
NC[C@@H]1O[C@H](O[C@@H]2[C@@H](CO)OC(O[C@@H]3[C@@H](O)[C@H](N)C[C@H](N)[C@H]3O[C@H]3O[C@H](CN)[C@@H](O)[C@H](O)[C@H]3N)[C@@H]2O)[C@H](N)[C@@H](O)[C@@H]1O.O=S(=O)(O)O (stereo not given in full)	0.983 ± 0.025
COc1cc2nc(N3CCN(C(=O)C4COc5ccccc5O4)CC3)nc(N)c2cc1OC (stereo not given) [Prestw-858]	1.34 ± 0.15
Cc1ncn(CC(=O)N2CC(Oc3cccc(C(F)(F)F)n3)C2)c(=O)c1C	0.9 ± 0.08
COc1ccccc1C1C(C(C)=O)=C(O)C(=O)N1CCN(C)C (stereo not given)	0.947 ± 0.057
O=C(Nc1ccc(Cl)cc1)C(Sc1ccccc1)c1ccccc1 (stereo not given)	0.926 ± 0.065
CC=CCn1c(=O)c2c(nc3n2CC(C(C)(C)C)=NN3)n(C)c1=O	1.08 ± 0.11
CC(C)(C)c1cc(NCc2ccccn2)n2ncc(-c3ccc(Cl)cc3)c2n1	0.79 ± 0.025
CCC(=O)CC(O)(c1ccccc1)C(F)(F)F (stereo not given)	1.02 ± 0.049
CCC1(CC)Cc2ccccc2C(CC(=O)N2CCOCC2)=N1.O=S(=O)(O)O	1.16 ± 0.096
NC(=O)c1cccnc1	1.03 ± 0.13
Cc1cc(=O)[nH]c(-n2nc(C)c(CCC(=O)N3CCN(C)CC3)c2C)n1	0.977 ± 0.028

SMILES	NF-kB reporter
COc1cc2nccc(Oc3ccc(NC(=O)Nc4cc(C)on4)c(Cl)c3)c2cc1OC	0.639 ± 0.057
Cc1cnc(C(=O)O)c[n+]1[O-]	1.03 ± 0.026
CCN(CC)CCCC(C)Nc1c2ccc(Cl)cc2nc2ccc(OC)cc12 (stereo not given) [Prestw-318]	0.447 ± 0.051
O=C(CCCn1nc(-c2ccc(F)cc2)ccc1=O)Nc1cc(Cl)ccc1Cl	0.989 ± 0.11
CC(C)Sc1ccc(CC(=O)N2C3C=CCC2CC3)cc1 (stereo not given)	1.08 ± 0.1
COc1cc(O)c2c(=O)cc(-c3ccc(O)cc3)oc2c1	1.01 ± 0.024
COCCN1C(=O)CN(C2CCN(Cc3cc(OC)cc(OC)c3)CC2)C1=O	0.881 ± 0.04
CC1c2cccc(O)c2C(=O)C2=C(O)C3(O)C(=O)C(C(N)=O)=C(O)C(N(C)C)C3C(O)C21.Cl (stereo not given)	1.04 ± 0.074
CCOc1ccc(-c2ccc(=O)n(CCNS(=O)(=O)CCc3ccccc3)n2)cc1	1.06 ± 0.083
Cc1cc(CCNC(=O)c2cc3ccccc3s2)nn1C	0.991 ± 0.064
O=C(NCCN1CCOCC1)c1ccc(Cl)cc1	0.953 ± 0.055
COc1cc2nc(N(C)CCCNC(=O)C3CCCO3)nc(N)c2cc1OC.Cl (stereo not given)	0.958 ± 0.056
CCCCCCOc1ccc(N2C(=O)CC(N3CCN(Cc4ccc5c(c4)OCO5)CC3)C2=O)cc1 (stereo not given)	0.9 ± 0.055
COC(=O)C1=CN(CC2CCCO2)C=C(C(=O)OC)C1c1cccc(F)c1 (stereo not given)	1.05 ± 0.098
COc1ccc(C2(C#N)CCC(C(=O)O)CC2)cc1OC1CCCC1 (stereo not given)	1.37 ± 0.16
COc1ccc(N2CC(C(=O)NCc3ccccc3C(F)(F)F)CC2=O)cc1 (stereo not given)	0.935 ± 0.041
COc1cccc2c1C(=O)c1c(O)c3c(c(O)c1C2=O)C[C@@](O)(C(=O)CO)C[C@@H]3O[C@H]1C[C@H](N)[C@H](O)[C@H](C)O1.Cl	0.178 ± 0.036
O=c1cc(-c2ccccc2)oc2cc(O)c(O)c(O)c12	1.2 ± 0.15
O=C1C(O)=C(c2ccc([N+](=O)[O-])cc2)C(=O)c2ccccc21	0.905 ± 0.079
CCCCOc1ccc(CC(=O)NO)cc1	1.34 ± 0.076

Source: the supplement of paper PMC10646978
